Bioassay records deposited in PubChem BioAssay by National Center for Advancing Translational Sciences (NCATS).
VACV mCherry inh – inhibitors of vaccinia virus infection (mCherry reporter signal). Vaccinia virus mCherry reporter infection, fluorescence. Potency, µM (titrated, usually from 36.5 µM), for the others: at the highest dose activity change, negative = inhibition, actives largely listed as inhibitors. actives 0.63% (n = 310,000). AID 720579; calls by dose curve; tested in A549 cells; further: potency means the concentration at half of the fitted maximal effect; nearly all actives have a fitted effect of over 35% in size
Tb PYK inh – blocks Trypanosoma brucei pyruvate kinase; TbPYK enzyme, Kinase-Glo Plus ATP luminescence, 45 min; AID 624173; Potency, µM (top dose mostly 76.8 µM), for inactives: at the top dose activity, negative = inhibition, hits mostly inhibitors; actives 0.12% (n = 410,000); further: potency means the concentration at half of the fitted maximal effect; nearly all actives have a fitted effect of over 50% in size
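Luminescent Kinase-Glo Plus end-point after 45 min room-temperature reaction of T. brucei pyruvate kinase started with 130 uM ADP (final). Buffer TEA 50 mM pH 7.2 with KCl, MgCl2, BSA, Tween-20; titration-based qHTS with fitted concentration-effect curves.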
LmPK inh – LmPK (Leishmania mexicana) enzyme inhibition | AID 1721 | Potency, µM (highest dose often 57.5 µM), without a hit: at the top dose activity change, negative = inhibition, actives largely listed as inhibitors | purified LmPK, Kinase-Glo ATP luminescence, 1 h | Q27686 | actives 0.37% (n = 290,000); further: potency means the concentration at half of the fitted maximal effect
Target sequence (Q27686 whole entry, looked up): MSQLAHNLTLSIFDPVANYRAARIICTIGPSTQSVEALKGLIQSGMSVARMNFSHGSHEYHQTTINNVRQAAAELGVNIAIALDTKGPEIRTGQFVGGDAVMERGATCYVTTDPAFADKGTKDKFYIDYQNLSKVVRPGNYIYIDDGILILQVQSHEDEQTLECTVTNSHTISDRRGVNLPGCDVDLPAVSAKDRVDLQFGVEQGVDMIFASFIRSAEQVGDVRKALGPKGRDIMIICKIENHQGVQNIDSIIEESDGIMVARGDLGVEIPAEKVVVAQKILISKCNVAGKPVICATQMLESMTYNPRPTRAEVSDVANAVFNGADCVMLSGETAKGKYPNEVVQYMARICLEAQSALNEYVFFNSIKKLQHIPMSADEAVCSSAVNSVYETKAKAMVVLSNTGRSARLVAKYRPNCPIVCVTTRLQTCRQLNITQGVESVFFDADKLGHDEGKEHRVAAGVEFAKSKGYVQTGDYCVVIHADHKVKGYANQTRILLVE
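Screened at intermediate enzyme activity to detect both inhibitors and activators: LmPK at 0.1 nM, with a 0.5 nM enzyme column as activation reference. PEP 0.5 mM, ADP 0.1 mM; ATP detected by luminescence after 1 h.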
Vaccinia Venus – vaccinia inhibition (Venus reporter) | Vaccinia virus Venus reporter expression, fluorescence | Potency, µM (doses to about 36.5 µM), without a hit: top-dose activity change, negative = inhibition, hits mostly inhibitors | actives 0.46% (n = 330,000) | AID 720580; calls by dose curve; tested in A549 cells; further: potency means the concentration at half of the fitted maximal effect; nearly all actives have a fitted effect of over 30% in size
HCMV antiviral – inhibitors of human cytomegalovirus; activity change, negative = inhibition, % at 57.5 µM; actives 4.5% (n = 410,000); HFF cells, HCMV-luciferase reporter, 72 h; stronger effect = lower value; in the data active means activity change below about -60%; inconclusive means no clear call, values can overlap the other calls; inactive means above about -39%
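Compounds were evaluated in HFFs infected with an HCMV luciferase reporter virus (MOI 1 PFU/cell). Luciferase in lysates collected 72 h post infection served as the replication measure.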
Numbers without * were called inactive; i = inactive; ? = inconclusive; . = no result given; ! = not confirmed by another sample; [ ] = dose if it differs, or a comment. Only some compounds are listed: those with a hit (about 5% of all), similar ones and a draw of the others. Unless noted, the call rests on the fitted dose curve; in most records, active means well fitted curve in the direction sought with a large enough effect; inconclusive means small, poorly fitted or top-dose-only effect, or another doubt; inactive means no such curve, though single readings can be large; an effect the other way counts as inactive or inconclusive. On the % scale 0 is the no-effect control and ±100 the full control effect.

SMILES	VACV mCherry inh	Tb PYK inh	LmPK inh	Vaccinia Venus	HCMV antiviral
CCN(CC)C1Oc2cc3c(cc2C(c2cc(OC)c(O)c(OC)c2)C1C)OCO3 (stereo unspecified)	?	-7%	.	-28%	62
CC1=C(C#N)C(c2ccc3ncccc3c2)C(C#N)=C(C)N1	-14%	-1%	6%	-4%	-33
COc1ccc(N2Cc3ccccc3C2=NC(=O)c2cncc(Br)c2)cc1	.	-2%	-10%	.	-81*
O=C(NN=C1CCCC1)c1[nH]c2ccc(Br)cc2c1-c1ccccc1	11µM*	8%	1%	?	-91*
CCOC(=O)c1ccc2c(c1)sc(=NC(=O)c1ccco1)n2CCOC	-4%	-5%	4%	-1%	-68*
Fc1ccc(Nc2nc(Nc3ccc(F)cc3)nc(N3CCOCC3)n2)cc1	-13%	3%	.	-12%	-10
CC1=C(C(=O)Nc2ccccc2C)C(c2cccs2)n2nc(SCc3ccccc3)nc2N1 (stereo unspecified)	?	6%	.	-22%	-65*
COc1ccc(/C=N/NC(=O)c2ccoc2C)cc1COc1c(C)cccc1C	13µM*	-2%	-9%	?	-97*
Nc1ccc(S(=O)(=O)NC(Cc2ccccc2)C(=O)O)cc1 (stereo unspecified)	.	0%	2%	.	6
COc1ccc(C)cc1-n1c(=O)c2ccccc2c2ccccc2c1=O	-7%	-1%	-2%	-15%	?
C#Cc1ccc([C@@H]2C=C(C(=O)NC3CC3)O[C@H](OCCCCO)C2)cc1	-3%	2%	10%	0%	-6
CN1CCN(c2ccc([N+](=O)[O-])cc2C(=O)c2ccc(Br)cc2)CC1	.	0%	2%	.	?
Cc1ccc(C)c(SCC(=O)OC/C(O)=C(\C#N)c2nc3ccccc3[nH]2)c1	i	3%	3%	-4%	-102*
CCc1ccc(NC(=O)C2=C(C)C(=O)OC23CCCCC3)cc1	-2%	-3%	.	-4%	-37
COc1ccc2c(c1)CCc1cnc(N)nc1-2	-15%	2%	-4%	-12%	-68*
Cc1ccc(C)c(OCC(=O)OCC(=O)Nc2c(C)nn(-c3ccccc3)c2C)c1	-13%	-5%	.	-15%	-11
COc1ccc(C(=O)NCC(=O)OCC(=O)c2cccc3ccccc23)cc1	14%	.	.	-3%	.
CC/C(=C(\c1ccc(O)cc1)c1ccc(OCCN(C)C)cc1)c1ccccc1	-16%	-11%	0%	?	-67*
CN(C)c1c(Cl)cc(/C=C2\C=Cc3ccccc32)cc1Cl	-11%	.	.	-1%	.
O=C(Cc1ccccc1Cl)Nc1cccc(S(=O)(=O)N2CCCCCC2)c1	.	13%	.	.	-19
S=c1[nH]nc(CCc2ccccc2)n1Cc1ccccc1	-17%	4µM*	8.9µM*	-16%	0
O=S(=O)(c1cccc(-c2n[nH]c(=S)n2C2CCCC2)c1)N1CCOCC1	-16%	6.3µM*	7%[11.5 µM]	-9%	9
CCOc1cc(C(=O)Nc2cnccn2)cc(OCC)c1OCC	-11%	1%	1%	-23%	68
O=C(N/N=C/c1ccc([N+](=O)[O-])o1)c1ccc(O)cc1	13µM*	4%	0%	?	-93*
NS(=O)(=O)c1ccc(NC(=O)N2c3ccccc3Sc3ccccc32)cc1	-28%	0%	5%	-23%	-63*
SMILES	VACV mCherry inh	Tb PYK inh	LmPK inh	Vaccinia Venus	HCMV antiviral
CC1=C(C(=O)Nc2ccc([N+](=O)[O-])cc2)C(c2cccc(C(F)(F)F)c2)NC(=S)N1c1ccccc1 (stereo unspecified)	.	5%	2%	.	-98*
CCC1CCCCN1CCCNC(=O)c1cc2c(=O)n(CC)c3ccccc3c2s1 (stereo unspecified)	8%	1%	.	-4%	21
Cc1ccc(NC(=O)COC(=O)c2c[nH]c3ccccc23)cc1C	.	1%	.	.	17
O=[N+]([O-])c1cc(-c2ccc(/C=N/c3nc4ccccn4c3-c3ccco3)o2)ccc1Cl	-21%	-9%	-28%	-9%	85
CCCC(NC(=O)CCl)c1ccccc1 (stereo unspecified)	-18%	-3%	-4%	-25%	-72*
COc1cc2nc(N3CCCN(C)CC3)nc(NC3CCN(C)C3)c2cc1OC (stereo unspecified)	?	.	.	11µM*	.
O=S1(=O)CC(N2CCCCC2)CN1Cc1ccc(F)cc1 (stereo unspecified)	i	-9%	.	2%	-13
CC(C)c1ccc(NC(=O)C2CCCN(S(=O)(=O)c3ccc4[nH]c(=O)ccc4c3)C2)cc1 (stereo unspecified)	?	-7%	.	?	-92*
O=C(Nc1cccnc1)c1c(F)cccc1F	i	1%	2%	-12%	-104*
COc1ccc(Cn2cccc(NC(=O)Nc3ccc(F)cc3)c2=O)cc1	.	-12%	2%	.	?
COC(=O)c1cc(-c2ccccc2)sc1NC(=O)CN1C(=O)c2ccccc2C1=O	.	-14%	2%	.	-64*
COc1ccc(-c2nc(CCNC(=O)c3ccco3)cs2)cc1OC	13%	-10%	1%	-4%	-101*
O=C(CSc1ccc2c(c1)OCCO2)Nc1ccc(Cl)cn1	.	-1%	3%	.	-86*
CCN1CCN(CCCNC(=O)c2cc3c(s2)-c2ccccc2OC3)CC1	-14%	0%	-11%	0%[7.34 µM]	-108*!
O=C(Nc1ccc(Cl)cc1Cl)c1cccc(N2C(=O)C=CC2=O)c1	i	?	12%	-25%	-73*
Nn1c(Cc2ccccc2F)nnc1SCC(=O)Nc1cccc(S(=O)(=O)NC2=NCCCCC2)c1	-7%	-3%	0%	-20%	11
O=C(Nc1ccnn1C1CCN(C(=O)c2ccccc2C(F)(F)F)CC1)C1CC1	-14%	3%	-8%	-7%	-78*
COc1ccc(S(=O)(=O)n2ccnc2)c2cccnc12	-11%	-3%	0%	2%	-24
COc1ccc(NC(=O)c2nc[nH]c2C(=O)N[C@@H](CC(C)C)C(=O)OC(C)(C)C)cc1	?	-1%	4%	-23%	-78*
CCOc1ccc(NS(=O)(=O)c2c(C)nc3sccn3c2=O)cc1	-12%	3%	-5%	-17%	-100*
COc1ccc(C(=O)ON=C2C=C(C)C(=O)C(C)=C2)cc1	-1%	1%	-1%	12%	-76*
Cc1ccc(-n2ncc(C(=O)NCC3CCN(C4CCCC4)C3)c2C2CCN(C(=O)OC(C)(C)C)CC2)cc1C (stereo unspecified)	-13%	-6%	4%	-23%	-29
COCc1ccc(O)c2ncccc12	.	?	4%	?	-94*
CCN(CC)CCOC(=O)c1ccc(Cl)cc1Cl	i	-6%	3%	-8%	-22
CCc1ccc(/C=C2\SC(=S)N(CCCC(=O)Nc3ccc(C(=O)O)cc3)C2=O)cc1	.	4%	-14%	.	-93*
Cc1cc(C)c(NC(=O)c2ccc3c(c2)NC(=O)C(C)S3)c(C)c1 (stereo unspecified)	.	-3%	.	.	-29
